# Bioassay records as filed in PubChem.
# Hits are enriched below; roughly 9% of the tested compounds scored in any of these assays.
# HTT aggregate: mutant huntingtin aggregation inhibition; PC12 HttQ103-GFP aggregates, Acumen cytometry, 40 h; Potency, µM (top dose mostly 46.1 µM), for the others: at the highest dose activity change, negative = inhibition, actives largely listed as inhibitors; 1.1% of 220,000 active; AID 1688; note: % is set by controls: 0 for no effect and ±100 for the full control effect; nearly all actives have a fitted effect of over 60% in size
#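 Huntingtin Q103 exon 1–GFP aggregates in induced PC12 cells (100 nM tebufenozide) were quantified by cytometry from lysates, with compounds dosed in titration.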
# Luc counter: Kinase-Glo luciferase inhibition (counter-screen) | Q27757 | Kinase-Glo luciferase, ATP luminescence, 8 min | Potency, µM (top dose mostly 38.3 µM), inactives show top-dose activity change, negative = inhibition, hits mostly inhibitors | 0.28% of 200,000 active | AID 1379; note: % is set by controls: 0 for no effect and ±100 for the full control effect; nearly all actives have a fitted effect of over 60% in size
#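 Substrate mix (final 50 mM imidazole pH 7.2, 50 mM KCl, 7 mM MgCl2, 10 uM ATP, 0.01% Tween 20, 0.05% BSA) plus pin-tool compound, then Kinase-Glo detection mix; 8 min ambient, luminescence read.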
# ALDH1A1 inh: inhibitors of human aldehyde dehydrogenase 1A1. Potency, µM (top dose mostly 75.3 µM), without a hit: top-dose activity, negative = inhibition, most hits filed as inhibitors. 7.3% of 220,000 active. AID 1030. Purified ALDH1A1, NADH fluorescence, propionaldehyde substrate; active = well fitted inhibition curve with a large enough effect, not every such curve was filed as active; inconclusive = small, poorly fitted or top-dose-only effect, or another doubt; inactive = no such curve, though single readings can be large or run the other way;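 note: plate controls were no enzyme wells and a reference inhibitor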
# Target sequence (P00352 whole entry, looked up): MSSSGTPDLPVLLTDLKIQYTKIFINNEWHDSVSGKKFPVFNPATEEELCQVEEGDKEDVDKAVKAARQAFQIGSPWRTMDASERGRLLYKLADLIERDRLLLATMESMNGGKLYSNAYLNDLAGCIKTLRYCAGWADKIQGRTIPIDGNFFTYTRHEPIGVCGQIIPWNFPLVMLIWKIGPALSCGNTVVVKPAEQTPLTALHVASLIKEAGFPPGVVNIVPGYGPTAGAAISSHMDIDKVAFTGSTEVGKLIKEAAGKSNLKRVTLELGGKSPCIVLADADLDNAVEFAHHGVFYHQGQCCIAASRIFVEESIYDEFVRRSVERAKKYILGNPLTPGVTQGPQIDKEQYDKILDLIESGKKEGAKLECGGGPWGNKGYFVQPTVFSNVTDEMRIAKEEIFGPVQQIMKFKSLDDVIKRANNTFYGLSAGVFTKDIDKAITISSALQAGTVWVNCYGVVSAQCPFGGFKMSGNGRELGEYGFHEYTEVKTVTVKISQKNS
# HTT cytoprotect: protects HTT-Q103 PC12 cells, measured by ATP; AID 1471; PC12 HTT-Q103 induced, cytoprotection, ATP luminescence, 40 h; Potency, µM (highest dose often 56.4 µM), for inactives: cytoprotection (ATP increase), most hits filed as activators; 0.14% of 230,000 active; note: % of control where 0% means no effect; nearly all actives have a fitted effect of over 45% in size
#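 Compounds were screened for protection of PC12 cells against cell death after tebufenozide induction (100 nM final) of mutant Huntingtin exon 1 (Q103) fused to GFP.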
# HPGD inh: blocks human HPGD enzyme activity; purified HPGD, NADH fluorescence kinetic, PGE2 substrate; Potency, µM, without a hit: top-dose activity change, negative = inhibition, most hits filed as inhibitors; 4.3% of 150,000 active; AID 894; active = well fitted inhibition curve with a large enough effect, not every such curve was filed as active; inconclusive = small, poorly fitted or top-dose-only effect, or another doubt; inactive = no such curve, though single readings can be large or run the other way; note: % is set by controls: 0 for no effect and ±100 for the full control effect
# Target sequence (P15428 whole entry, looked up): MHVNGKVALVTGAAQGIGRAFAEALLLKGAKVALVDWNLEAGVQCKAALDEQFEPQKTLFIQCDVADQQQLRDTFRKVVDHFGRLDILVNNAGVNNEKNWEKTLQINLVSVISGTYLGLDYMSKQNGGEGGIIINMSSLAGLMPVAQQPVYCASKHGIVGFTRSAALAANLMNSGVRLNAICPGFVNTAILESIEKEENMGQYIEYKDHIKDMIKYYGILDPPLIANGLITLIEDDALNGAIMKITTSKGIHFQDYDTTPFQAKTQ
#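 NADH formation kinetics: reaction with 30 uM PGE2 and 1 mM NAD+ (final), 20 nM enzyme, Tris-HCl pH 8 with Tween 20, after 15 min compound preincubation at room temperature. Fluorescence change, last versus first of five reads.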
# Lamin A splicing: LMNA splicing modulation | HeLa LMNA splicing GFP/RFP minigene ratio, 48 h | Potency, µM (highest dose often 46.1 µM), for the others: at the top dose ratio change, negative = inhibition, hits mostly inhibitors | 0.01% of 200,000 active | AID 1487; active = well fitted inhibition curve with a large enough effect in the signal ratio, with a control signal flat, not every such curve was filed as active; inconclusive = small, poorly fitted or top-dose-only effect, or effect the other way, or a change in a side signal; the % refers to the signal ratio; note: % is set by controls: 0 for no effect and ±100 for the full control effect
#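 S3 HeLa cells stably expressing lamin A-EGFP splicing minigene plus DsRed2, 600 cells/well, 48 h compound exposure at 37C. Laser-scanning cytometry; analysed as GFP (500-530 nm)/RFP (575-640 nm) total intensity ratio; 0.5% DMSO vehicle.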
# The depositor's hits bear a star; u = inconclusive; x = no result shown; [ ] = another dose, or the depositor's remark. Unless noted, calls come from the whole dose curve; as a rule, active = well fitted curve in the direction sought with a large enough effect; inconclusive = small, poorly fitted or top-dose-only effect, or another doubt; inactive = no such curve, though single readings can be large; an effect the other way counts as inactive or inconclusive. Potency is the fitted concentration of half-maximal effect.
SMILES,HTT aggregate,Luc counter,ALDH1A1 inh,HTT cytoprotect,HPGD inh,Lamin A splicing
CC(=O)NNC(=S)NC(=O)c1cccc([N+](=O)[O-])c1,7%,1%,8.9µM*,12%[10 µM],28µM*,-1%
COCCCNC(=O)CCc1nc(-c2ccccc2)no1,-20%,0%,-10%,-11%[0.074 µM],u,-4%
CCc1ccc2[nH]c(=O)c(CN(Cc3ccc4c(c3)OCO4)Cc3nnnn3C3CCCC3)cc2c1,u,1%,u,-28%[10 µM],-29%,-14%
Cc1nc(N/N=C/c2ccccn2)sc1C,u,8.9µM*,-12%,-69%[10 µM],-6%,u
C=CCN=c1scc(-c2ccc3c(c2)NC(=O)CO3)n1/N=C(\C)c1ccccn1,5µM*,3%,2.8µM*,-53%[10 µM],x,u
S=C1NC(c2ccccc2)N2C(=S)NC(c3ccccc3)N12 (configuration not stated),-25%,3%,13µM*,-2%,25µM*,11%
COc1cc(CC(=O)Nc2ccccc2N2CCOCC2)cc(OC)c1OC,2%,-2%,-9%,-33%,x,u
CC1(C)CC(=O)c2sc(NC(=O)c3cccs3)nc2C1,-1%,u,16µM*,-31%[1.9 µM],-8%,-9%
Cc1noc2ncnc(Sc3c(Cl)cccc3Cl)c12,-1%,12%,u,27%[10 µM],-12%,u
O=C(/C=C/c1ccc(Cl)cc1)N(Cc1ccccc1)C1CCS(=O)(=O)C1 (configuration not stated),8%,-1%,13µM*,3%[10 µM],-18%,-11%
N#C/C(=C(/O)c1cccs1)c1nnc2n1CCCCC2,7%,0%,-6%,9%,x,-10%[46 µM]
OCCC1CN(CCCn2cccn2)CCN1Cc1ccccc1 (configuration not stated),9%[9.22 µM],2%,-8%,8%[10 µM],x,2%[46 µM]
CC(C)O/C(=N\S(=O)(=O)c1ccc(Cl)cc1)c1ccccc1,23%,-4%,-2%,8%,-9%,-6%
CCNC(=O)N1CCN(CCCC(c2ccc(F)cc2)c2ccc(F)cc2)CC1,12%,-9%,-9%,-7%,-10%,u
CCOC(=O)C(CO)(NC(C)=O)C(=O)OCC,9%,0%,2%,-20%,-15%,4%
CCOC(=O)C1(CCOc2ccccc2)CCN(Cc2ccc(NC(C)=O)cc2)CC1,5%[9.22 µM],-1%,9%,-3%[10 µM],x,-12%[46 µM]
COn1c2c(c3c4no[n+]([O-])c4ccc31)CCCC2,-16%,-3%,-5%,3%[10 µM],-16%,3%
CC(C)(C)NS(=O)(=O)c1ccc(N2C(=O)c3ccccc3C2=O)cc1,-20%,-1%,2%,1%,-6%,27%
Nc1ccc(C(=O)N2CCCC2)cc1,4%,-1%,-6%,38%[1.9 µM],28µM*,0%
CN([C@@H](Cc1ccc(OS(=O)(=O)c2cccc3cnccc23)cc1)C(=O)N1CCN(c2ccccc2)CC1)S(=O)(=O)c1cccc2cnccc12,u,-3%[39.9 µM],-11%,x,-7%,u
Cc1cc(OCc2ccc(C(=O)n3cccn3)o2)ccc1Cl,-20%,-1%,0%,-9%[10 µM],32µM*,-3%
CCNc1nc(NCC)nc(OCCOC(=O)c2ccccc2)n1,8%,10%,-1%,13%[10 µM],-12%,4%
O=C(O)c1cccc(Cn2c(Cl)c(/C=N/NC(=O)c3cc4ccccc4cc3O)sc2=O)c1,5%[9.22 µM],x,10µM*,2%[10 µM],x,x
CCCC1=C(C(=O)OCC)C(c2cc(Cl)cc(OC)c2OCC(=O)OCC)NC(=O)N1 (configuration not stated),-2%,0%,1%,-8%,-1%,3%
COc1ccc(C(=O)N/N=c2\oc3ccccc3cc2C(=O)NCc2ccccc2)cc1,-26%,0%,11µM*,-10%[10 µM],-5%,-2%
SMILES,HTT aggregate,Luc counter,ALDH1A1 inh,HTT cytoprotect,HPGD inh,Lamin A splicing
CC[n+]1ccc(/C=C/c2ccc(N(C)C)cc2)c2ccccc21,u,u,22µM*,-58%[10 µM],x,u
COc1ccc(-c2noc(CSc3nnc(Cc4ccccc4)n3-c3cccc(C)c3)n2)cc1OC,u,1%,13µM*,-4%,-14%,-4%
Cc1ccc2occ(C3NC(C(=O)O)CS3)c(=O)c2c1 (configuration not stated),-14%,1%,u,-5%[10 µM],-12%,-28%
O=C(Cn1nnc(-c2ccccc2-n2cnnn2)n1)NCc1ccccc1,-10%,-6%,10µM*,-8%[10 µM],-16%,-5%
CC1CN(C(=O)COC(=O)c2ccc(Cl)c(S(=O)(=O)N3CCCCC3)c2)CC(C)O1 (configuration not stated),6%,2%,-9%,15%,x,4%[46 µM]
CCc1ccc(NC(=O)C2CC(=O)N=C(N)S2)cc1 (configuration not stated),-1%,2%,-6%,3%,-16%,0%
CCn1cc(C(=O)OCC(=O)Nc2ccc(C(C)C)cc2)c(=O)c2ccc(C)nc21,1%,3%,14µM*,-27%,x,-11%[46 µM]
Cc1nc(N2CCOCC2)c2c(C(=O)N3CCN(c4ccc(Cl)cc4)CC3)c(C)oc2n1,x,x,x,x,x,2%[46 µM]
COc1ccc(-c2cc(-c3nnc(COC(=O)C4CC4C)o3)c3ccccc3n2)cc1OC (configuration not stated),-15%,-3%,u,8%[1.9 µM],u,u
CCOc1ccc2nc(SCC(=O)c3ccc(C)s3)sc2c1,u,-4%,u,-8%[10 µM],14µM*,-1%
O=C(Nc1ccc2snnc2c1)N1CCOCC1,5%,-4%,7%,-6%[10 µM],-15%,1%
Cc1cc(C(=O)Nc2sc3c(c2C#N)CCCC3)no1,-10%,-1%,11µM*,-31%[10 µM],28µM*,-16%
CCn1c(SCc2ccccc2)nnc1C1CCN(S(=O)(=O)c2ccc(OC)cc2)CC1,-10%,3%,5µM*,-16%,-12%,-1%
CCOc1ccc(S(=O)(=O)Nc2ccc(S(=O)(=O)N3CCCCC3)cc2)cc1,6%,1%,2.2µM*,-19%,-5%,-1%
S=C(Nc1ccccc1)N(CCN1CCOCC1)Cc1cccc(Cl)c1,-28%,-1%,-11%,10%[10 µM],x,x
CC(=O)OCc1ccco1,x,x,22µM*,-15%,-8%,x
CC(Oc1ccccc1)C(=O)Nc1ccccc1O (configuration not stated),21%,1%,4%,19%,7.1µM*,9%
O=C(Nc1ccc(NC(=O)c2cccs2)cc1)c1ccc2c(c1)OCO2,23%[9.22 µM],x,x,13%[10 µM],x,x
CC(=O)Nc1sc2c(c1CN1CCN(c3ccccn3)CC1)CCCC2,11%[9.22 µM],-1%,22µM*,u,-16%,u
COc1ccc(C(=O)/C=C\N2CCOCC2)cc1,11%,-10%,8.9µM*,-5%,-26%,5%
O=[N+]([O-])c1ccc(N2CCCC2)nc1N1CCCC1,15%[9.22 µM],x,1.4µM*,1%[10 µM],x,x
